# Only some compounds are listed: those with a hit (about 3.6% of all), similar ones and a draw of the others.
# Pf apPOL inh: Pf-apPOL DNA polymerase inhibition; Recombinant Pf-apPOL, molecular beacon fluorescence, 1.5 h; inhibition, % at 10 µM; 0.25% of 210,000 active
# mHTT CaM bind: mHTT-calmodulin interaction abrogation | P42858 | AlphaScreen His-mHTT/GST-CaM binding, luminescence | inhibition, % at 15 µM | 3.6% of 190,000 active | AID 1671202;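 also: 0% = both proteins with DMSO and 100% = one protein alone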
# * = called active by the depositor; i = inactive; nt = not tested or not shown; + = active, no number. Rule as the data show it: active = inhibition above about 50%; inactive = the rest.
SMILES,Pf apPOL inh,mHTT CaM bind
Cc1ccc(NC2=CC(=NS(=O)(=O)c3ccc(F)cc3)c3ccccc3C2=O)cc1,-3.7,88.0*
O=C(NCCn1nc(-c2ccccc2)ccc1=O)c1ccc(-n2cccc2)cc1,-6.5,63.3*
COc1ccc(-c2nnc(N3CCC(C(=O)NCc4cccs4)CC3)o2)cc1,-1.5,5.7
O=C(CSc1ccccc1[N+](=O)[O-])NNC(=S)NC1CC2C=CC1C2 (centres undefined),-279.4,nt
O=C(NCCN1CCCCCC1)c1ccc2c(c1)NC(=O)C1CCCCN21 (centres undefined),0.9,10.5
COc1ccc(Cl)cc1NC(=O)N1CCN(Cc2nc(-c3ccco3)cs2)CC1,6.9,63.6*
O=S(=O)(c1ccc2c(c1)-c1oncc1CO2)N1CCc2ccccc2C1,-2.8,0.3
Cn1nc(C(=O)NCc2ccc(Cl)cc2)c2c1CCN(C(=O)c1cccc(F)c1)C2,2.1,31.3
COc1ccc(CNC(=O)C2CCCN(c3nc4nc[nH]c(=O)c4s3)C2)cc1 (centres undefined),-2.6,0.1
COc1ccc(CN2CN(C3CCCCC3)CSC2=S)cc1,-3.3,1.7
O=C(NC(Nc1ccccc1)C(Cl)(Cl)Cl)c1cc([N+](=O)[O-])cc([N+](=O)[O-])c1 (centres undefined),1.6,59.0*
CN1CCN(C(=O)c2ccc(-c3nc4ccccc4n(C)c3=O)cc2)CC1,-0.8,1.3
CCOc1ccc(C2C(C#N)=C(N)Oc3c2c(C)nn3-c2ccccc2)cc1 (centres undefined),0.9,26.2
Cc1ccc(C)c(OCC(O)CN2CC(C)OC(C)C2)c1 (centres undefined),-4.8,4.5
Cc1ccc(-c2nn(-c3cc(N4CCNCC4)ccc3[N+](=O)[O-])c(=O)c3ccccc23)cc1C,-0.1,100.3*
COc1cc(OC)c2c(C)cc(=O)oc2c1C(CCN1CCCC(C)C1)c1ccc(N(C)C)cc1 (centres undefined),-8.1,79.2*
NC(=O)c1cccc(N=c2oc3ccc(Br)cc3cc2C(N)=O)c1,4.5,71.0*
CCOc1ccc(N=C(C)C2=C(O)c3ccccc3C2=O)cc1,-8.1,4.6
COc1cccc(C=C2Oc3cc(OCC(C)=O)ccc3C2=O)c1,-0.4,5.8
CCOC(=O)N1CCc2nn(CC(=O)Nc3ccc(Cl)cc3)c(=O)cc2C1,-3.1,32.4
CCOc1ccc(C(=O)NCC2(O)CCCC2)cc1,-7.8,-0.1
O=C(Nc1ccc([N+](=O)[O-])cc1)c1ncn[nH]1,-3.1,88.3*
COc1ccccc1/C=c1\sc2nc(=O)c(Cc3ccccc3)nn2c1=O,-0.6,2.0
COc1ccc(C=Nc2ccc(Br)cc2C(=O)O)c(OC)c1,-0.6,-2.0
Cn1nc(COCc2ccccc2)c2c1CCN(S(=O)(=O)c1ccc3c(c1)CCC3)C2,-1.7,56.5*
SMILES,Pf apPOL inh,mHTT CaM bind
CC(=O)Nc1ccc(S(=O)(=O)Nc2ccc(Oc3ccccc3)cc2)cc1,-22.2,86.6*
O=C(CN1C(=O)C(c2ccc(F)cc2)=NC12CCCC2)Nc1ccccc1,-3.3,-12.0
CCC(=O)N1CCc2cc(Br)cc(S(=O)(=O)CCC(=O)NC(C)CC)c21 (centres undefined),-5.7,-3.0
COc1ccccc1CNS(=O)(=O)c1ccc2[nH]c3c(c2c1)CCCCC3,-4.6,97.9*
O=C(NCc1ccc2c(c1)OCO2)C1CCCN(c2ccc(N3CCOCC3)nn2)C1 (centres undefined),-1.2,-9.3
Cc1nnsc1C(=O)N1CCN(c2nc3ccc([N+](=O)[O-])cc3s2)CC1,-3.9,-9.6
COc1cc(/C=C(\C#N)c2nc3ccc(C)cc3[nH]2)ccc1OCC#N,-4.5,70.3*
COCCNC(=O)C1Cc2ccccc2N2CCN(c3cccc(Cl)c3)CC12 (centres undefined),2.5,57.1*
CCOc1ccc(NC(=O)C(C)Oc2ccccc2)cc1 (centres undefined),1.0,-7.7
O=C(c1ccc(F)cc1F)N1CCC(Nc2cccnc2)C1 (centres undefined),2.4,-0.9
COc1cc(C(=O)Nc2ccc(NC(=O)c3ccccc3)cc2)cc(OC)c1OC,1.2,3.4
O=C(NCCO)C(=O)Nc1ccc2c(c1)OCO2,22.5,3.7
COc1ccccc1N1CCN(Cc2ccc(Br)o2)CC1,84.8*,0.5
Cc1ccn2c(NC(=O)C(C)Cl)c(-c3cccc(F)c3)nc2c1 (centres undefined),22.1,69.3*
CCC(=O)Nc1cccc(-c2noc(C3CCN(C(=O)c4ccc(N(C)C)cc4)CC3)n2)c1,-4.7,31.8
O=C(NCCCN1CCCC1)C1CCCN(c2ncc(-c3ccccc3)cn2)C1 (centres undefined),-2.9,41.0
CSc1cccc(NC(=O)N2CCN(C)c3ccccc32)c1,-4.4,80.4*
Cc1ccc([N+](=O)[O-])c2c3c([nH]c12)C(=NCCO)CCC3,1.0,22.0
COc1cc(O)c(C(CCN2CCCC(C)C2)c2ccc(N(C)C)cc2)c(OC)c1 (centres undefined),7.2,54.7*
C=CCc1ccc(OCC(O)CN2CCN(c3ccccc3)CC2)c(OC)c1 (centres undefined),0.3,40.0
O=C1N(CC[C@@H](O)c2ccccc2)CCC12CCC(c1ccccc1)CC2 (some centres undefined),-9.9,-2.6
O=C(Nc1ccccc1Cl)/C(=C\c1ccc2c(c1)OCO2)NC(=O)c1ccccc1Cl,-2.2,10.0
O=C(NNC(=O)c1cc2cc(Br)ccc2oc1=O)c1ccc(O)cc1O,72.7*,54.5*
O=C(C1CC1)N1CCc2cc(Br)cc(S(=O)(=O)NCCN3CCCCCC3)c21,-6.6,5.0
Cc1cc(C)c2nc(C)cc(Nc3ccc(OCc4ccccc4)cc3)c2c1,0.1,89.8*
SMILES,Pf apPOL inh,mHTT CaM bind
CCOc1ccc(NC(=O)c2c(NC(=O)CN3CCN(C)CC3)sc3c2CCC3)cc1,-5.9,0.6
CCOC(=O)N1CCCN=C1SC,-17.1,nt
CCCC1=NN(c2ccccc2)C(=O)/C1=C\c1cc(Br)c(O)c(OC)c1,-1.9,67.0*
CN(CC(=O)NCc1cccnc1)S(=O)(=O)c1ccc2[nH]c3c(c2c1)CCCC3,-5.0,21.4
O=C1CSC(=O)N1CCOc1ccc(F)cc1,1.6,-5.0
COc1ccccc1NC1=CC(=NS(=O)(=O)c2ccc(Cl)cc2)c2ccccc2C1=O,4.1,94.0*
CCc1c(C)c(C#N)c2nc3ccccc3n2c1NCCC(C)C,-2.2,-14.0
CC(=O)Nc1c2c(nn1-c1cccc(Cl)c1)CSC2,-6.9,35.0
Cc1nc(C)c(-c2csc(Nc3cccc(C(=O)O)c3)n2)s1,5.3,19.4
COc1ccc(Cl)cc1Nc1nc(-c2ccccn2)cs1,-0.3,56.0*
COCCCN1C(=O)/C(=C\c2cnn(C)c2)NC1=S,nt,-2.4
CC1C(=O)N(c2ccccc2F)CCN1C(=O)c1cccc(F)c1 (centres undefined),2.9,-3.3
Cc1cccc(C2CCCN2C(=O)c2cc(-c3ccccc3)on2)c1 (centres undefined),-1.3,5.3
COc1ccc(NS(C)(=O)=O)cc1,5.3,-11.9
Cc1ccc(NC(=O)CN2CCc3ccccc3C2C(=O)N2CCCC2)cc1Cl (centres undefined),-4.3,64.1*
Cc1ccc(C)c(S(=O)(=O)N=C2C=CC(=O)C=C2)c1,-3.8,51.0*
COc1ccc(N2CCN(C(=O)c3nc(-c4cccc(F)c4)n4c3CCCCC4)CC2)cc1,0.2,44.3
